Source: PubChem
Shown are actives, neighbours in structure and some others; about 2.4% of the full set was active somewhere.
D2 PAM-1 – Beta-Arrestin HTS for Positive Allosteric Modulators of the Human D2 Dopamine Receptor: Potentiators; D(2) dopamine receptor (Homo sapiens), P14416; DiscoveRx D2 beta-arrestin cells, luminescence, 90 min; 100% = 57 uM dopamine signal; potentiation, % (concentration not given with the values); actives 0.23% (n = 360,000); in the data active = potentiation above about 50%; inconclusive = mostly about 30% to 49%
Target sequence (P14416 whole entry, looked up): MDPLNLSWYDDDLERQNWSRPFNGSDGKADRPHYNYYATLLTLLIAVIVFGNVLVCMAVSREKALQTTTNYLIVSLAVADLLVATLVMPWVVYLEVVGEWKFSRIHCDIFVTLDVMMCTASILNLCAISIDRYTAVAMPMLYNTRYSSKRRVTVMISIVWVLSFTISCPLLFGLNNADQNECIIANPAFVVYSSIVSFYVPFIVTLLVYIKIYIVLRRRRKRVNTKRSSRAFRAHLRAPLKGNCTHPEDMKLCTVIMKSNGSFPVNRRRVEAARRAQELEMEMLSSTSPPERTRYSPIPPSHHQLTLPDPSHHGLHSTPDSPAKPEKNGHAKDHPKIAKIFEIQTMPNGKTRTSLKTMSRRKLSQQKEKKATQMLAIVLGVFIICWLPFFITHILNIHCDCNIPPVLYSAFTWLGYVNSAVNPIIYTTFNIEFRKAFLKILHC
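PathHunter D2 cells, attached overnight at 37 deg C, received compound in DMSO plus dopamine at EC20 (50 nM final) for 90 min at 37 deg C. Beta-arrestin recruitment was read as luminescence after 1 h with detection reagent at ambient temperature.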
D2 ag-1 – Beta-Arrestin HTS for Positive Allosteric Modulators of the Human D2 Dopamine Receptor: Agonists; actives 0.084% (n = 360,000); DiscoveRx PathHunter D2 beta-arrestin, luminescence, 90 min; 100% = 57 uM dopamine signal; AID 624465, 2012; activation, % (no concentration beside the values); D(2) dopamine receptor (Homo sapiens), P14416; in the data active = activation above about 40%; inconclusive = between about 15% and that limit
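DiscoveRx PathHunter D2 beta-arrestin cells (2,100/well) attached overnight, then compound-stimulated 90 min at 37 C in HBSS/10 mM HEPES/0.1% Tween-20 buffer; beta-galactosidase complementation read by luminescence after 1 h at ambient temperature. Dopamine 57 uM final (EC100) as control.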
D2 PAM-2 – HTS Assay for Positive Allosteric Modulators of the Human D2 Dopamine Receptor: Primary Screen for Potentiators; D(2) dopamine receptor (Homo sapiens), P14416; HEK293 T-REx D2, calcium flux, EC20 dopamine potentiation; potentiation, % at 10 µM; actives 0.34% (n = 340,000); AID 485347, 2010;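 active = potentiation over 3 SD above the plate norm, cut at about 30% in these data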; also: 0% is about no effect
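Using a no-wash calcium dye in inducible, force-coupled HEK293 Trex cells expressing D2, we tracked fluorescence each second for 180 s after compound, then for 180 s after EC20 dopamine to detect augmented signalling.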
D2 antag – HTS Assay for Allosteric Antagonists of the Human D2 Dopamine Receptor: Primary Screen for Antagonists; inhibition, % at 10 µM; actives 2% (n = 340,000); HEK293 TREx D2 cells, calcium flux, dopamine EC80; AID 485344, 2010; in the data active = inhibition above about 30%; inactive = below that, where a call was filed; also: 0% is about no effect
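Calcium mobilization kinetics were recorded at 1 s intervals in tetracycline-induced HEK293 T-REx D2 cells, first for 180 s after compound addition and then 180 s after EC80 dopamine.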
D2 ag-2 – HTS Assay for Allosteric Agonists of the Human D2 Dopamine Receptor: Primary Screen for Agonists; actives 0.53% (n = 340,000); D(2) dopamine receptor (Homo sapiens), P14416; HEK293 T-REx D2 cells, calcium flux agonist mode; activation, % at 2 µM;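 active = activation over 3 SD above normal in the single-dose calcium agonist read, cut at about 30% in these data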; also: 0% is about no effect
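In this primary screen, compounds producing a positive calcium signal within 180 s of addition to tetracycline-induced, force-coupled HEK293 Trex D2 cells are flagged; cells are dye-loaded with a no-wash calcium kit beforehand.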
D3 arrestin ag – qHTS of D3 Dopamine Receptor Agonist: D3 Dopamine Receptor B-arrestin Agonist Confirmatory Assay. shares compounds with D2 ag-2. DiscoveRx D3 beta-arrestin cells, luminescence, 90 min. Potency, µM (highest dose often 76.9 µM), without a hit: at the top dose activation, hits mostly activators. actives 4% (n = 2,300). AID 720506, 2013;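 also: potency is read from the fitted curve at half-maximal effect; 100% = dopamine control response; nearly all actives have a fitted effect of over 70% in size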
D2 ag-3 – qHTS of D3 Dopamine Receptor Agonist: D2 Dopamine Receptor B-arrestin Agonist Counterscreen; actives 5.9% (n = 2,300); Potency, µM (series often up to 76.9 µM), inactives show at the highest dose activation, most hits filed as activators; shares compounds with D2 ag-2; DiscoveRx PathHunter D2 beta-arrestin, luminescence, 90 min; response scale: percent relative to full dopamine signal; also: potency is read from the fitted curve at half-maximal effect; % of control where 0% means no effect; nearly all actives have a fitted effect of over 70% in size
Active calls of the source: *; ? = inconclusive; . = no result shown. Unless noted, calls follow the shape of the dose curve; as a rule, active = well fitted activation curve with a large enough effect; inconclusive = small, poorly fitted or top-dose-only effect; inactive = flat fitted curve, though single readings scatter.

SMILES	D2 PAM-1	D2 ag-1	D2 PAM-2	D2 antag	D2 ag-2	D3 arrestin ag	D2 ag-3
CC(=O)N1c2ccccc2C(=O)C1N1CCN(c2ccccc2F)CC1 (stereo not drawn)	.	.	3	.	.	.	.
Cc1ccc(S(=O)(=O)CCC(=O)Nc2cccc(S(=O)(=O)N3CCCCCC3)c2)cc1	0	-7	-7	6	-1	8%	11%
COc1ccc(Oc2ncc(CN3CCN(c4ccccc4)CC3)s2)cc1	27	42*	-27	76*	72*	?	5.6µM*
COc1ccc(CCNC(=O)c2nonc2N)cc1OC	-15	1	-1	7	0	.	.
COc1ccc(CN=Cc2[nH]c3ccc(Br)c(Cl)c3c2O)cc1	-2	5	-14	43*	51*	29%	28%
CCCN1C2CCCC1CC(NC(=O)c1ccc(Br)cc1)C2 (stereo not drawn)	-15	0	-1	-25	1	.	.
CCOc1ccc(-c2c(C)nn3c(-c4ccccc4)c(C(=O)NCCOC)cnc23)cc1OCC	.	.	23	.	-1	.	.
Cc1cc(C)nc(/N=C(\N)Nc2ccc([N+](=O)[O-])cc2)n1	-2	1	-9	37*	15	-7%	-4%
O=C(NCc1ccncc1)c1cn(-c2ccccc2)nc1-c1cccnc1	23	-2	-16	14	-1	.	.
O=C(NCCc1ccccc1)c1ccc(-c2ccccc2C(F)(F)F)o1	-17	0	-19	-8	-1	.	.
O=C(COc1ccccc1)NCCS(=O)(=O)N1CCN(c2ccccc2)CC1	2	?	5	77*	28	18%	?
CC1CN(C(=O)CNC(=O)Cc2cccc3ccccc23)CC(C)O1 (stereo not drawn)	0	-2	-11	-22	1	1%	0%
CN(CCOC(=O)c1cccc(Br)c1)C(C)(C)C	-12	-4	-18	31*	71*	-1%	-5%
Cc1ccc(S(=O)(=O)N(C)C)cc1NC(=O)COC(=O)CN1C(=O)c2ccccc2C1=O	-29	-4	-15	-20	0	4%	-4%
CCn1c(=O)cc(SCC(=O)N2CCN(C(=O)c3ccco3)CC2)c2ccccc21	-10	0	21	-1	0	.	.
CC1(C)CC(=O)c2sc(NC(=O)C(C)(C)C)nc2C1	0	-1	21	-9	0	.	.
O=C(Nc1ccccc1)c1nc[nH]c1C(=O)NCc1ccccc1	-9	-7	-15	12	0	-11%	4%
Cn1c(=O)c2cc(S(=O)(=O)NC(Cc3ccccc3)C(=O)Nc3ccc(F)cc3)ccc2n(C)c1=O (stereo not drawn)	.	.	4	.	-1	.	.
Cc1cc(-c2n[nH]c(=S)n2/N=C/c2sccc2C)n[nH]1	-2	-2	-26	-15	66*	-16%	-12%
CCOC(=O)c1c(NC(=O)c2cc(-c3ccc(OC)cc3)on2)sc(C)c1C	.	.	.	.	-1	.	.
O=C(c1ccco1)N1CCN(CC(O)COc2ccc(Br)cc2)CC1 (stereo not drawn)	-4	5	-19	77*	76*	?	?
O=C(Nc1cccc(C(=O)N2CCN(c3cccc(Cl)c3)CC2)c1)c1nsc2ccccc12	.	.	9	.	0	.	.
Cc1cc(C)cc(OCC(O)CN2CCN(C(=O)c3ccco3)CC2)c1 (stereo not drawn)	-17	10	-27	35*	61*	21%	20%
NC[C@@H]1O[C@H](C23CC4CC(CC(C4)C2)C3)Cc2c1ccc(O)c2O	?	50*	-25	66*	85*	32µM*	35µM*
Cc1oc(-c2ccccc2F)nc1CS(=O)(=O)CC(=O)NCCc1ccc(Cl)cc1	.	.	11	.	0	.	.
SMILES	D2 PAM-1	D2 ag-1	D2 PAM-2	D2 antag	D2 ag-2	D3 arrestin ag	D2 ag-3
CCOC(=O)c1nncc(-c2ccccc2)n1	-5	-2	16	2	0	-3%	-3%
CC1(C)CC(=O)C2=C(C1)OC1=C(C(=O)CC(C)(C)C1)C2(C)C	.	.	0	0	1	.	.
C[C@H]1[C@H](C)CC[C@]2(C)CC[C@]3(C)C(=CC(=O)C4[C@@]5(C)CC[C@H](O)C(C)(C)C5CC[C@]43C)[C@H]12 (stereo partly drawn)	0	-4	0	21	0	-2%	-1%
O=S(=O)(Nc1ccc(-c2cn3ccccc3n2)cc1)c1ccccc1	-1	5	5	40*	0	16%	15%
COc1ccc(Cn2c(=O)n(Cc3ccco3)c(=O)c3oc4ccccc4c32)cc1	.	.	3	.	.	.	.
Cc1ccc(F)cc1NC(=O)CN1CCN(c2ccccn2)CC1	-9	?	-8	50*	27	19%	?
COc1ccc(Cl)cc1C(=O)NCCCN1CCOCC1	-11	1	-3	-14	0	.	.
O=C(c1ccc(C(F)(F)F)cc1)C1CCCN(C(=O)Cn2cncn2)C1 (stereo not drawn)	-13	-4	-4	20	0	-8%	0%
CN[C@H]1C[C@@H](c2ccccc2)N(C(C)=O)C[C@H]1CO	-8	-3	.	.	.	.	.
CC(CCc1ccccc1)NC(=O)CN1CCc2ccccc2C1 (stereo not drawn)	4	15	-17	68*	71*	-4%	?
Cc1cc(NC(=O)Cn2ccsc2=N)c([N+](=O)[O-])cc1C	7	-7	-19	22	0	.	.
O=S(=O)(c1ccc(Cl)cc1)c1nnn2c1nc(N1CCCCC1)c1sccc12	.	.	3	.	0	.	.
Nc1ccc(-c2nc3cc([N+](=O)[O-])ccc3o2)cc1	-12	-3	18	-6	1	17%	7%
